Compound activity: PubChem BioAssay, National Center for Advancing Translational Sciences (NCATS)
Shown are actives, neighbours in structure and some others; about 8.1% of the full set was active somewhere.
KB-V1 cytotox: KB-V1 MDR subline cytotoxicity | 400,000 compounds, 3.4% hits | KB-V1 MDR cells viability, CellTiter-Glo, 72 h | Potency, µM (series often up to 46.1 µM), hits mostly cytotoxic | AID 1347076; also: % is scaled to controls: 0 for no effect and ±100 for the full control effect; nearly all actives have a fitted effect of over 60% in size
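Compound-treated KB-V1 multidrug-resistant cells, 72 h, 37 degrees C; viability by CellTiter-Glo. Fitted qHTS curves give the values.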
KB-3-1 tox: KB-3-1 parental cell cytotoxicity; KB-3-1 viability, CellTiter-Glo ATP luminescence, 72 h; Potency, µM (top dose mostly 46.1 µM), usual class: cytotoxic; 400,000 compounds, 1.4% hits; also: % is scaled to controls: 0 for no effect and ±100 for the full control effect; nearly all actives have a fitted effect of over 60% in size
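Luminescent ATP read-out (CellTiter-Glo) measures survival of drug-naive KB-3-1 cells after 72 h compound exposure at 37 °C. Titration series was screened from lowest to highest concentration, with DMSO vehicle plates as background controls.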
MCF10A rereplic: DNA re-replication induction in MCF 10a cells; MCF 10A DNA re-replication, Hoechst nuclear intensity, 48 h; Potency, µM (doses to about 46.1 µM), for the others: at the top dose activity, positive = re-replication, usual class: activators; 350,000 compounds, 2.9% hits; AID 624296; also: % of control where 0% means no effect; nearly all actives have a fitted effect of over 50% in size
ELG1 repair inh: inhibitors of ELG1-dependent DNA repair in HEK293T cells; HEK293T ELG1-luciferase reporter, luminescence, 16 h; DNA damage induced by 5-fluorouridine; Potency, µM (titrated, usually from 46.1 µM), for inactives: at the top dose activity change, negative = inhibition, hits mostly inhibitors; 330,000 compounds, 2.3% hits; AID 504467; also: % is scaled to controls: 0 for no effect and ±100 for the full control effect; nearly all actives have a fitted effect of over 55% in size
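Luminescence from the luciferase reporter, measured 30 min after ONE-Glo reagent at room temperature, was the read-out. Beforehand, 2,000 cells per well were exposed for 16 hr at 37 °C to 5-fluorouridine together with compound or vehicle.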
SW480 rerep: induces DNA re-replication in SW480 colon adenocarcinoma cells; Potency, µM (doses to about 46.1 µM), without a hit: at the highest dose re-replication activation, hits mostly activators; 340,000 compounds, 1.8% hits; SW480 DNA re-replication, Hoechst DNA content imaging, 48 h; AID 624297; also: % of control where 0% means no effect; nearly all actives have a fitted effect of over 55% in size
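Treated cells incubate 48 hr (37 C, 5% CO2), are stained 40 min with Hoechst, and nuclear fluorescence is enumerated; a rise in nuclei with high DNA signal marks re-replication.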
* = called active by the depositor; i = inactive; u = inconclusive; x = no result given; [ ] = remark or other dose. Calls follow the shape of the dose curve; as a rule, active = well fitted curve in the direction sought with a large enough effect; inconclusive = small, poorly fitted or top-dose-only effect, or another doubt; inactive = no such curve, though single readings can be large; an effect the other way counts as inactive or inconclusive. Potency is read from the fitted curve at half-maximal effect.

SMILES	KB-V1 cytotox	KB-3-1 tox	MCF10A rereplic	ELG1 repair inh	SW480 rerep
CC(C)c1ccc(NC(=O)COC(=O)Cn2cnc3c2c(=O)n(C)c(=O)n3C)cc1	u	i	x	x	x
CCC(CC)CN1CCC(CN2C(=O)C(=O)NC[C@@H]2CC(C)C)CC1	i	i	x	x	x
Cc1nn(C)c(Cl)c1NC(=O)OCc1ccc(Cl)cc1Cl	2.6µM*	4.1µM*	u	-12%	2%
Cc1cccc(N2CCN(CCNC(=O)C3COc4ccccc4C3)CC2)c1C (stereo not given)	i	i	x	x	x
O=C(Cc1ccccc1)NCc1ccc(-n2cccc2)cc1	i	u	10µM*	-3%	6.5µM*
COc1ccc(-c2cc([C@H]3[C@H]4C=CC[C@@H](C)[C@@H]4C(=O)N3Cc3ccccc3)ccc2F)cc1OC	u	16µM*	u	-24%	10%
CCc1ccc(OCC(=O)N2CCc3ccccc32)cc1	i	i	19%	u	-8%
COc1ccc(C(=O)NCCc2cc3ccc(C)c(C)c3[nH]c2=O)cc1OC	i	i	27%	u	6%
O=C(Nc1ccccc1N1CCOCC1)c1cc2ccccc2o1	u	i	-5%	17%	-10%
CCN(CC)c1ccc2cc(S(=O)(=O)c3ccc(C)cc3)c(=O)oc2c1	i	i	2.6µM*	-9%	3.3µM*
Cc1ccccc1Cn1c(=O)n(CCc2ccccc2)c(=O)c2c(C)c(C)sc21	i	i	x	x	x
O=C(Nc1ccccc1C(=O)Nc1nncs1)c1ccccc1	i	i	u	21µM*	-4%
COc1ccc(/C=C/c2nc(-c3ccccc3O)n(-c3ccccc3)n2)cc1	16µM*	i	7%	7%	u
Nc1ncccc1OCc1cccc(C(F)(F)F)c1	u	u	-10%	u	7%
O=C(c1ccccc1)N1CCC(c2nc3c(nnn3Cc3ccccc3Cl)c(=O)[nH]2)CC1	i	i	-2%	u	-1%
COc1ccc(/C=C/c2nnc(NC(=O)COc3ccc(Cl)cc3)s2)cc1	i	i	x	x	x
Cc1cc(/C=C2\C(=N)N3C(SCc4ccccc4)=NSC3=NC2=O)c(C)n1Cc1ccccc1	i	i	11%	0%	-4%
COc1ccccc1NC(=O)c1oc2ccccc2c1NC(=O)C1CCCCC1	i	i	x	x	x
CCCn1nc(NC(=O)c2cccs2)c2cc3cc(OC)ccc3nc21	u	i	u	u	15µM*
Cc1onc(-c2ccccc2)c1C(=O)NC(=S)NNC(=O)c1ccc(O)cc1O	3.3µM*	4.6µM*	u	u	-2%
CN1CCN(c2ccccc2NC(=O)c2cc3ccccc3o2)CC1	u	i	8%	4%	7%
CCOC(=O)N1CCN(C(=O)c2cccn3c(=O)c4cc(Cl)ccc4nc23)CC1	u	i	19%	-5%	-4%
O=C(Nc1ccccc1)Nc1cc(Cl)cc(Cl)c1	u	u	u	0%	16%
CCOC(=O)C1=CCN(S(=O)(=O)c2ccccc2Br)C1c1cccc(Cl)c1 (stereo not given)	i	i	x	x	x
COc1ccc(NC(=O)C(C)SCc2ccccc2)cc1OC (stereo not given)	23µM*	i	10%	-13%	-82%
SMILES	KB-V1 cytotox	KB-3-1 tox	MCF10A rereplic	ELG1 repair inh	SW480 rerep
CCN(CC(=O)Nc1ccccc1C(F)(F)F)C(=O)CN1C(=O)NC2(CCCCC2)C1=O	i	i	0%	8%	2%
O=C(O)c1cc(-c2ccc(O)cc2)on1	i	i	-8%	5%	-79%
CCc1nnc(NC(=O)CSc2nccn2-c2cc(C)cc(C)c2)s1	i	18µM*	u	u	u
COc1cc(Nc2nc3ccccc3n3nnnc23)cc(OC)c1OC	i	i	29µM*	u	-5%
COc1ccc2c(C(=O)NCc3ccc4c(c3)OCO4)c(-c3ccc(S(C)(=O)=O)cc3)sc2c1	i	i	118%	u	3.7µM*
CCCOC(=O)c1ccc(NC(=O)c2ccoc2C)cc1	i	i	7%	u	3%
Cc1cc(C)n(-c2ccc(C(=O)OC(C)C(=O)Nc3ccc(C(N)=O)cc3)cc2)n1 (stereo not given)	i	i	0%	u	-1%
O=C(NCN1CCN(c2ccccc2)CC1)c1cnccn1	u	i	15%	-4%	-20%
Cc1ccc(-n2nc(C)c(C(=O)NCCCN3CCN(c4ccc(F)cc4)CC3)c2-n2cccc2)cc1	16µM*	15µM*	x	x	x
O=C(CCl)N1CCN2C(=O)c3ccccc3C12c1ccc(Cl)cc1 (stereo not given)	u	u	23µM*	16%	u
COc1ccc2[nH]c(=O)c(CN(Cc3ccccc3OC)Cc3nnnn3CC3CCCO3)cc2c1 (stereo not given)	u	i	0%	16µM*	-1%
CCN(CC)C(=O)CSc1nnc(-n2nc(C)cc2C)c2ccccc12	13µM*	i	-6%	u	-9%
O=C(/C=C/c1cccs1)N1CCN(Cc2ccc3c(c2)OCO3)CC1	18µM*	i	11%	4%	-1%
COc1ccc(CNC(=O)c2ccc3ccccc3n2)cc1OC	7.3µM*	u	8%	16µM*	-10%
CCOC(=O)C1=CCN(S(=O)(=O)c2ccccc2C)C1c1cccc(Cl)c1 (stereo not given)	21µM*	u	x	x	x
COCCn1c(SCC(=O)c2ccc(C)cc2)nc2cc(C(=O)NC3CCCC3)ccc2c1=O	i	i	x	x	x
CC(/C=N/n1c(-c2ccco2)n[nH]c1=S)=C\c1ccco1	i	i	-2%	20%	-6%
O=C(NCc1ccncc1)c1csc([C@@H]2O[C@H](CO)[C@@H](O)[C@H]2O)n1	i	i	x	x	x
C/C(=N\NC(=O)c1ccc(NS(=O)(=O)c2cccs2)cc1)c1ccccn1	u	u	u	3.7µM*	u
NNC(=O)COc1ccc(-c2n[nH]c(C(F)(F)F)c2-c2ccc(Br)cc2)c(O)c1	i	i	18µM*	u	-79%
CCCNC(=O)COc1ccc(-c2nn(C)c(=O)c3ccccc23)cc1	u	i	-2%	-20%	-7%[9.22 µM]
